# In the supplement of paper PMC9694430:
# Key:
# Test in all cases: thermal shift delta Tm vs DMSO control; higher = stronger stabilization (binding)
# Conditions in all cases: 12.5 µM; protein concentration 2 µM
# LOC_OS01G01410-cb001 = tested on: LOC_OS01G01410-cb001
# Procedure, shortened: (§1)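 Purified, E. coli-expressed rice kinase domain constructs were tested by differential scanning fluorimetry in 96-well plates: 19.5 μl of 2 μM kinase in 100 mM potassium phosphate pH 7.5, 150 mM NaCl, 10% glycerol, 5 × SYPRO Orange, plus compound in DMSO. Fluorescence was read from 25°C to 95°C at 0.05°C/s. Melting temperatures came from Boltzmann fits, and the shift is the triplicate mean relative to protein with DMSO alone.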
# LOC_OS01G02750-cb003 = tested on: LOC_OS01G02750-cb003
# Procedure, shortened: as §1
# LOC_OS01G10900-cb004 = tested on: LOC_OS01G10900-cb004
# Procedure, shortened: as §1
# LOC_OS01G13800-cb001 = tested on: LOC_OS01G13800-cb001
# Procedure, shortened: as §1
# LOC_OS01G14860-cb001 = tested on: LOC_OS01G14860-cb001
# Procedure, shortened: as §1
# LOC_OS01G21960-cb002 = tested on: LOC_OS01G21960-cb002
# Procedure, shortened: as §1
# LOC_OS01G39600-cb002 = tested on: LOC_OS01G39600-cb002
# Procedure, shortened: as §1
# LOC_OS01G48390-cb002 = tested on: LOC_OS01G48390-cb002
# Procedure, shortened: as §1
# LOC_OS01G51400-cb002 = tested on: LOC_OS01G51400-cb002
# Procedure, shortened: as §1
# LOC_OS01G52050-cb004 = tested on: T1, LOC_OS01G52050-cb004
# T1 sequence (whole entry): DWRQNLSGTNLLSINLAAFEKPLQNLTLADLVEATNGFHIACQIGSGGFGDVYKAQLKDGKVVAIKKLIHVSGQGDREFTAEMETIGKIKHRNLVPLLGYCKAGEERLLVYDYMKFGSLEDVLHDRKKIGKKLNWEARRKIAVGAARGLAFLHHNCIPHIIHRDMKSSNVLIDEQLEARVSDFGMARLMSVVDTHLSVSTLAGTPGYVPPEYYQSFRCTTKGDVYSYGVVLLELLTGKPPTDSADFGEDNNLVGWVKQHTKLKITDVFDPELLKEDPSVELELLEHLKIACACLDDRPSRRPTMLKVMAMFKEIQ
# Procedure, shortened: as §1
Compound,thermal shift delta Tm (LOC_OS01G01410-cb001) [°C],thermal shift delta Tm (LOC_OS01G02750-cb003) [°C],thermal shift delta Tm (LOC_OS01G10900-cb004) [°C],thermal shift delta Tm (LOC_OS01G13800-cb001) [°C],thermal shift delta Tm (LOC_OS01G14860-cb001) [°C],thermal shift delta Tm (LOC_OS01G21960-cb002) [°C],thermal shift delta Tm (LOC_OS01G39600-cb002) [°C],thermal shift delta Tm (LOC_OS01G48390-cb002) [°C],thermal shift delta Tm (LOC_OS01G51400-cb002) [°C],thermal shift delta Tm (LOC_OS01G52050-cb004) [°C]
Cc1cc(Nc2nc(N[C@@H](C)c3ccc(F)cc3)c(C#N)cc2F)n[nH]1,4.59,1.83,0.46,-0.07,5.09,1.28,4.3,5.61,0.07,0.63
C=CC(=O)Nc1cccc(Oc2nc(Nc3ccc(N4CCN(C)CC4)cc3)nc3ccsc23)c1,2.67,1.02,2.04,0.55,0.91,1.61,0.15,1.38,0.79,1.94
CCN1CCN(Cc2ccc(C(=O)Nc3ccc(C)c(Oc4ccc5c(c4)CC(=O)N5)c3)cc2C(F)(F)F)CC1,0.03,1.85,2.1,0.59,0.51,1.73,-0.14,0.94,0.25,1.08
O=C1Nc2ccc(I)cc2/C1=C/c1cc(Br)c(O)c(Br)c1,5.94,0.5,6.08,2.56,5.73,5.54,25.1,2.41,0.7,3.09
CN1CCN(Cc2ccc(NC(=O)Nc3ccc(Oc4ccnc(N)n4)cc3)cc2C(F)(F)F)CC1,0.75,4.82,0.41,0.15,7.67,0.98,0.62,1.03,0.2,1.93
CC(C)CC(=O)Nc1n[nH]c2c1CN(C(=O)C1CCN(C)CC1)C2(C)C,0.12,1.36,0.4,0.44,6.4,1.05,-0.1,0.75,0.45,0.59
COc1cc(OC)c(/C=C/S(=O)(=O)Cc2ccc(OC)c(NCC(=O)O)c2)c(OC)c1,0.51,1.22,0.58,0.83,0.27,0.96,-0.03,0.33,0.1,0.51
O=C(O)c1ccc2c(c1)nc(Nc1cccc(Cl)c1)c1ccncc12 [Silmitasertib (CX-4945)],0.84,2.8,1.54,0.77,2.7,2.28,6.15,0.06,0.3,2.54
CCS(=O)(=O)c1cccc(-c2cc(C(=O)NC3CCN(C)CC3)c(C)c3[nH]c4ncc(C)cc4c23)c1,3.99,0.8,4.18,-0.51,4.38,2.97,0.89,2.14,0.16,6.44
COc1cc2c(N3CCN(C(=O)Nc4ccc(OC(C)C)cc4)CC3)ncnc2cc1OCCCN1CCCCC1 [Tandutinib (MLN518)],0.23,1.12,0.43,0.92,0.05,0.83,0.57,-0.07,0.02,0.86
CS(=O)(=O)CCNCc1ccc(-c2ccc3ncnc(Nc4ccc(OCc5cccc(F)c5)c(Cl)c4)c3c2)o1,1.42,0.57,-0.68,0.49,0.2,0.5,0.33,0.41,0.31,0.63
"CC(C)(O)CNc1ncc(-c2ccnc(Nc3ccncc3)n2)c(CC2CC2)n1 [VPS34 inhibitor 1 (Compound 19, PIK-III analogue)]",0.51,1.04,5.05,0.63,2.25,0.87,0.48,1.46,0.29,4.06
Clc1ccc(Nc2nnc(Cc3ccncc3)c3ccccc23)cc1 [Vatalanib (PTK787) 2HCl],0.99,0.12,-0.92,0.36,0.31,0.21,0.01,0.44,-0.2,0.04
CO[C@H]1CC[C@H](N2C(=O)CNc3ncc(-c4ccc(C(C)(C)O)nc4)nc32)CC1,0.1,-0.2,-0.9,0.15,0.82,1.01,-1.7,-0.27,0.12,-1.81
CN(C)CCOc1ccc(-c2nc(-c3ccncc3)c(-c3ccc4c(c3)CC/C4=N\O)[nH]2)cc1,1.77,0.07,3.19,0.05,0.42,-0.07,0.16,1.16,0.46,0.22
COc1ccc2[nH]cc(/C=C3\C(=O)Nc4ccc(NC(=O)CCN5CCCCC5)cc43)c2c1,0.24,1.49,0.91,1.6,2.18,1.64,0.22,0.82,0.58,0.72
Cn1c(=O)c(F)c(Nc2ccc(I)cc2F)c2c(=O)n(C[C@@H](O)CO)cnc21,0.56,-0.22,0.49,0.43,0.33,0.97,0.25,0.55,0.57,0.27
O=C(O)c1ccc(-c2c[nH]c3ncc(-c4ccccc4)cc23)cc1C1CCCC1,5.06,4.25,0.46,-0.9,5.49,1.3,14.5,-1.42,-0.58,10.5
CC1=C(C(=O)Nc2ccc3[nH]ncc3c2)C(c2ccc(F)cc2)NC(=O)N1 (stereo not given),0.44,1.19,0.21,0.88,0.96,0.9,0.5,0.28,0.23,4.76
COc1cc2c(cc1OC)[C@@H]1C(=O)c3ccc4c(c3O[C@@H]1CO2)C=CC(C)(C)O4 [Deguelin],0.07,0.45,0.52,0.41,0.23,0.41,-0.1,0.4,-0.11,0.13
